The text below walks through data of PubChem BioAssay (NCI).

Molecules are shown by their SMILES. “And” between values parts separate entries of the source, which are not always exact repeats. Equal values may be shown once. About 83,000 compounds went through this panel and 20% of them were active in at least one assay; those are over-represented in the sample as a whole.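 The endpoint reported here, percent growth, reads 100 for growth as untreated, 0 for no net growth and -100 for all cells dead.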 The source made the active and inactive calls. Rule for the calls: active = growth percent below 10; inactive = the rest.

The experiment concerns MDA-MB-468 breast. The experiment can be described thus: NCI-60 one-dose screen, 48 h (100 = growth as untreated, 0 = no growth, -100 = all killed). The note with it: 10 µM unless noted.
`CC(=O)Nc1nc(N)nc(NC(C)=O)c1N=O`: the growth is 118% (inactive).

In the case of `CCOC(=O)[C@]1(Br)CC[C@@]1(Br)C(=O)OCC`, the growth was 44.9% (inactive).

Turning to `Fc1cc(C(F)(F)F)ccc1-c1cncnc1NC1CCCCCC1`, the growth was 82.4% (inactive).

Turning to `CC[C@H](CC[C@@H](C)[C@H]1CC[C@H]2[C@@H]3CC=C4C[C@@H](OCCc5nn[nH]n5)CC[C@]4(C)[C@H]3CC[C@]12C)C(C)C`, the growth was 118% (inactive).

For `Cc1ccc(NC(=O)c2[nH]c(SCCN(C)C)nc2-c2ccc(F)cc2)cc1C#Cc1cnc2cccnn12`, the growth is 83.1% (inactive).

Turning to `Cc1cc(C2(c3cc(C)c(O)cc3C)OS(=O)(=O)c3ccccc32)c(C)cc1O`, the growth is 114% (inactive).

As to `C=C1C(=O)O[C@H]2[C@H]1CC/C(CNC(=O)C(C)c1ccc(CC(C)C)cc1)=C\CC[C@@]1(C)O[C@@H]21` (stereo not given in full), the growth was -23.5% (active).

With `C=C1C[C@@]2(C)C(CC[C@]3(C)C2CC=C2C4CC(C)(C)C[C@@H](OC(=O)/C(C)=C\C)[C@]4(C(=O)O)CC[C@]23C)C(C)(C)C1=O` (stereo not given in full), the growth is -23.9% (active).

With `O=C(OCc1ccc2c(Cl)cc(Cl)c(O)c2n1)N1CCN(C(=O)c2cc3ccccc3[nH]2)CC1`, the growth was 10.3% (inactive).

Turning to `COc1ccc(C2CC(c3ccc4ccccc4c3)=NN2c2nc(O)c(C3=c4cc(OC)ccc4=NC3=O)s2)cc1` (stereo not given), the growth is -46.5% (active).

In the case of `COc1ccc(C(=O)c2ccc(C)cc2)c(OC)c1OC`, the growth was 20.5% (inactive).

As to `CCCCC/C=C\C/C=C/CCCCCCCCNC(=O)Nc1ccc([N+](=O)[O-])cc1`, the growth is 84.5% (inactive).

Regarding `CCOC(=O)c1noc2c1CCc1cn(Cc3cc(OC)cc(OC)c3)cc1-2`, the growth is 108% (inactive).

Turning to `C/C(Cc1ccc(Cl)cc1)=C(\c1ccc(OCCCN(C)C)cc1)c1ccc(OC(=O)Cc2ccccc2)cc1`, the growth was 111% (inactive).

Consider `COc1ccc(-c2nc(Nc3cc(C)[nH]n3)c3ccccc3n2)cc1`, for which the growth was 47.3% (inactive).

Consider `COc1ccc(C2=CC(c3ccc(Oc4ccnc5cc(Cl)ccc45)c(OC)c3)c3c(nc(OC)[nH]c3=O)N2)cc1` (stereo not given), for which the growth is 61.4% (inactive).

`CCOC(=O)c1ccc2c(c1)c1c(C)c3ccncc3c(C)c1n2C`: the growth was 5.19% (active).

Regarding `CCCCSc1ncnc2c1ncn2C1CCCCO1` (stereo not given), the growth was 122% (inactive).

Turning to `COc1ccc(-c2nc(SCC(C)C)nc(Nc3ccc([N+](=O)[O-])cc3)c2C#N)cc1`, the growth is 93.4% (inactive).

Turning to `CC1CC(C)/C(=N/NC(N)=O)C(C(O)CC2CCC(=O)NC2=O)C1` (stereo not given), the growth is 46.9% (inactive).

Take `CC(=O)Nc1cc2c(cc1Cl)Cc1cc(Cl)ccc1-2`: the growth was -50.2% (active).

For the compound `O=C(O)CCCCCNC(=O)OCc1ccccc1`, the growth is 116% (inactive).

Regarding `COc1ccccc1C(OC(C)=O)OC(C)=O`, the growth was 98% (inactive).

Take `Cc1ccc(C(=O)CC(=O)C(F)(F)C(F)(F)C(F)(F)F)s1`: the growth was 102% (inactive).

Regarding `c1ccc2c(N3CCCCC3)ncnc2c1`, the growth is 75.9% (inactive).

As for `CCN(Cc1cccc(S(=O)(=O)[O-])c1)c1ccc(C(=C2C=CC(=[N+](CC)Cc3cccc(S(=O)(=O)O)c3)C=C2)c2ccccc2S(=O)(=O)O)cc1`, the growth was 92.9% (inactive).

Turning to `O=S(Cc1ccccc1)/C(=C/NC(=S)Nc1cc(Cl)ccc1Cl)c1ccccc1` (stereo not given), the growth is 106% (inactive).

For `c1cc[n+](Cc2c3ccccc3cc3c2ccc2ccccc23)cc1`, the growth was -40.5% (active).

Turning to `COc1ccc(/C=N/Nc2ccnc3cc(Cl)ccc23)cc1Cl`, the growth was -71.9% (active).

With `COc1ccc(/C(C#N)=C/c2ccccn2)cc1`, the growth is 89% (inactive) and 82% (inactive).

On to `CCOc1ccccc1/C=N\Nc1ccc(S(=O)(=O)c2ccc(N/N=C/c3ccccc3OCC)cc2)cc1`, for which the growth was 96.8% (inactive).

Regarding `CCCCc1ccc(C(O)(CCN2CC3CCC(CC3)C2)c2ccccc2)cc1` (stereo not given), the growth is 97.4% (inactive).

For the compound `COc1cccc(CNc2c3ccccc3nc3ccccc23)c1`, the growth is 13.6% (inactive).

`COc1cc(C(=O)O/N=C(\N)Cc2cccc3ccccc23)cc(OC)c1OC`: the growth is -72.1% (active).

Turning to `O=C(/C=C/c1ccccc1Cl)Nc1ncc(Cc2cc(Cl)ccc2Cl)s1`, the growth was 22.8% (inactive).

On to `O=C(CSc1nc2ccc([N+](=O)[O-])cc2[nH]1)Nc1ccc(F)cc1`, for which the growth is 22.3% (inactive).

For `O=C(NC1CCN(Cc2ccccc2)CC1)c1cc(C(=O)NC2CCN(Cc3ccccc3)CC2)cc(C(=O)NC2CCN(Cc3ccccc3)CC2)c1`, the growth is 84.9% (inactive).

On to `Cc1cc(N2CCCCCC2)nc(NC2CCCC(Nc3ccnc4cc(Cl)ccc34)C2)n1` (stereo not given), for which the growth was -63.9% (active).

In the case of `COc1cc2c(c(OC)c1OC)CCC(c1cccc(C(=O)Nc3cccc(Cl)c3)c1)O2` (stereo not given), the growth was 77.4% (inactive).

With `CC(C)(CCc1ccccn1)C(=O)CCCc1ccccn1`, the growth is 107% (inactive).
